An excerpt weighted towards active compounds, which were near 11% of everything screened.
HPGD inh: inhibitors of human 15-hydroxyprostaglandin dehydrogenase (HPGD) | purified HPGD, NADH fluorescence kinetic, PGE2 substrate | Potency, µM, without a hit: at the top dose activity change, negative = inhibition, most hits filed as inhibitors | 150,000 compounds, 4.3% hits; active = well fitted inhibition curve with a large enough effect, not every such curve was filed as active; inconclusive = small, poorly fitted or top-dose-only effect, or another doubt; inactive = no such curve, though single readings can be large or run the other way; also: potency is read from the fitted curve at half-maximal effect
Target sequence (P15428 whole entry, looked up): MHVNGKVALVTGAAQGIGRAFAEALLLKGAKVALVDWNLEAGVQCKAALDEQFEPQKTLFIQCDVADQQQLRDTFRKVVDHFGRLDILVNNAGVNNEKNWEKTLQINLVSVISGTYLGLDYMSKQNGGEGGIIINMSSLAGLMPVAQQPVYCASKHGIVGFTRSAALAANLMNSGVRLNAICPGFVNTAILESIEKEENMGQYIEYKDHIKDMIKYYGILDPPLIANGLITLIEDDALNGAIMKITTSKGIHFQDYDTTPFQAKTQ
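NADH formation kinetics: reaction with 30 uM PGE2 and 1 mM NAD+ (final), 20 nM enzyme, Tris-HCl pH 8 with Tween 20, after 15 min compound preincubation at room temperature. Fluorescence change, last versus first of five reads.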
IMPase cell inh: cell-permeable inhibitors of inositol monophosphatase (IMPase); P97697; CHO-M1 cells, IP1 accumulation, HTRF TR-FRET ratio; inhibition (IP1 accumulation), % at 46.1 µM; 120,000 tested, under 10 active; AID 901; active = well fitted curve in the direction sought with a large enough effect in the signal ratio, not every such curve was filed as active; inconclusive = small, poorly fitted or top-dose-only effect, or a change in a side signal; inactive = no such curve, though single readings can be large or run the other way; the % refers to the signal ratio;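 also: cells stimulated with carbachol in lithium chloride buffer; plate controls were DMSO basal wells for no effect and reference inhibitor wells for full effect; higher means more IMPase inhibition seen as more IP1 and lower FRET ratio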
Target sequence (P97697 whole entry, looked up): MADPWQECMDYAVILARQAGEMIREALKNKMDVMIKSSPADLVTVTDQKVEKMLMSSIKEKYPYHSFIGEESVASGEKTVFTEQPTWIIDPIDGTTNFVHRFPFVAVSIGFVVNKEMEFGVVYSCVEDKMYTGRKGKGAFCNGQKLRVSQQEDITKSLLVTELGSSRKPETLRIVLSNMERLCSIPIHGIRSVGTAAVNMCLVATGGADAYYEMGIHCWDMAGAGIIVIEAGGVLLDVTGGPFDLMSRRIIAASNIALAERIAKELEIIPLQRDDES
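The IP-One HTRF competitive assay in carbachol-stimulated CHO-M1 cells quantifies cellular IP1. Compounds spanned up to 46 uM final, and activity is expressed as AC50 from concentration-response fits of the ratio and donor data.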
ALDH1A1 block: blocks purified human ALDH1A1 activity; Purified ALDH1A1, NADH fluorescence, propionaldehyde substrate; Potency, µM (top dose mostly 75.3 µM), without a hit: top-dose activity, negative = inhibition, actives largely listed as inhibitors; 220,000 compounds, 7.3% hits; active = well fitted inhibition curve with a large enough effect, not every such curve was filed as active; inconclusive = small, poorly fitted or top-dose-only effect, or another doubt; inactive = no such curve, though single readings can be large or run the other way;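 also: potency is read from the fitted curve at half-maximal effect; plate controls were no enzyme wells and a reference inhibitor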
PNC assembly inh: blocks assembly of the perinucleolar compartment; PC3M PTB-GFP, PNC prevalence imaging, 16 h; stronger effect = lower value; activity change (PNC), negative = inhibition, % at 10 µM; 140,000 compounds, 3.1% hits; AID 2417;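 active = readout at or below -70, meaning at least 70% loss of cells showing the perinucleolar compartment, a nuclear body marking cancer cells; inconclusive = readout between -30 and a set limit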;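 also: plate controls were DMSO wells for no effect and camptothecin positive control wells for full effect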
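Compounds are pinned in duplicate onto adhered PC3M cells stably expressing GFP-tagged PTB and incubated 16 h at 37 C. Cells are then fixed, nuclei stained with Hoechst, and PNC-positive cells counted.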
12-hLO inh: inhibitors of human 12-lipoxygenase (ALOX12). P18054. 150,000 compounds, 0.12% hits. purified 12-hLO, xylenol orange hydroperoxide absorbance. AID 1452. Potency, µM (doses to about 57.1 µM), inactives show at the highest dose activity change, negative = inhibition, hits mostly inhibitors; also: potency is read from the fitted curve at half-maximal effect; nearly all actives have a fitted effect of over 55% in size
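150 nM 12hLO, 25 mM Hepes pH 7.0 + 0.01% Triton X-100; cpd preinc 15 min RT; 40 uM arachidonic acid, 30 min RT; Fe-XO 30 min; A573/A405 ratio as read-out.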
IMPase Li inh: cell-permeable IMPase inhibitors with lithium potentiation. CHO-M1 cells, IP1 TR-FRET (IP-One), carbachol + lithium. Potency, µM (doses to about 59.4 µM), for inactives: at the highest dose activity, negative = IMPase inhibition, hits mostly inhibitors. 210,000 compounds, 0.35% hits;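 also: IP1 builds up when IMPase is blocked and the TR-FRET signal falls; potency is read from the fitted curve at half-maximal effect; plate controls were basal vehicle for no effect and high inhibitor control for full effect; nearly all actives have a fitted effect of over 50% in size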
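CHO-M1, 2000 cells/well, 16–30 h culture; cpd + low Li+, 30 min 37C; lysis with d2-IP1/Eu-anti-IP1 Ab, 10 min RT; TR-FRET 665/620 ratio and 620 channel; AC50 via Hill.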
Starred values were filed as active, the others as inactive; u = inconclusive; x = not tested or not shown; [ ] = remark or other dose. Unless noted, calls follow the shape of the dose curve; as a rule, active = well fitted curve in the direction sought with a large enough effect; inconclusive = small, poorly fitted or top-dose-only effect, or another doubt; inactive = no such curve, though single readings can be large; an effect the other way counts as inactive or inconclusive. Unless noted, % is scaled to controls: 0 for no effect and ±100 for the full control effect.

SMILES	HPGD inh	IMPase cell inh	ALDH1A1 block	PNC assembly inh	12-hLO inh	IMPase Li inh
CCOC(=O)C1=C(NC(=S)NC(=O)c2ccccc2)c2ccccc2CC1(C)CC (centres undefined)	-5%	x	13µM*	u	u	8%
CC(C)(C)c1cc[n+](-c2[nH]c(=O)sc2/C=N/NC([S-])=Nc2ccccc2)cc1	x	x	25µM*	x	x	x
O=C(N/N=C/c1ccc(-c2ccccc2Cl)o1)c1ccccc1	x	x	u	x	x	-4%
N#CC1=C(N)C(C#N)(C#N)C(c2ccncc2)C2CN(C(=O)OCc3ccccc3)CC=C12 (centres undefined)	-9%	u	u	-119*	-1%	19%
Cc1ccc(C(=O)OCC(=O)Nc2ccccc2)cc1NC(=O)c1ccco1	-7%	0	-4%	19	-2%	13%[38.3 µM]
NC(=O)c1cc[n+](CC2=C(C(=O)O)N3C(=O)C(NC(=O)C(c4ccccc4)S(=O)(=O)[O-])C3SC2)cc1 (centres undefined)	32µM*	x	u	x	3%	2%
O=C(NCc1cccs1)c1ccc2c(c1)OCCO2	25µM*	u	4%	u	-1%	-5%[38.3 µM]
Cc1nn(Cc2ccccc2)c2c1C(c1ccc(Cl)cc1)C(C#N)=C(N)O2 (centres undefined)	1µM*	6[0.0738 µM]	u	u	-9%	10%
COc1cccc(C2CC(c3ccccc3OC)n3ncnc3N2)c1 (centres undefined)	-15%	6	14%	3	4%	25%[38.3 µM]
COc1ccccc1OCCNC1CCCC1	-9%	-3	u	-98*	-8%	7%[38.3 µM]
CC(NC(=O)/C=C/c1ccco1)c1nc2ccccc2n1Cc1cccc(Cl)c1 (centres undefined)	2%	x	14µM*	6	0%	5%
Cc1cc(/C=c2/sc3nc4ccccc4n3c2=O)c(C)n1-c1ccccn1	-11%	7	13µM*	-8	-15%	17%[38.3 µM]
O=C(CSc1nnnn1-c1ccc(Cl)cc1)NC(=O)Nc1ccc2c(c1)OCCO2	-11%	16	-1%	11	0%	9%
CN(C)C(=O)NC(NC(=S)Nc1ccccc1)C(Cl)(Cl)Cl (centres undefined)	x	x	13µM*	x	x	0%
CCCCn1c(SCC(=O)NC(C)CC)nc2ccc(N3CCOCC3)cc2c1=O (centres undefined)	u	-6	u	-24	-24%	11µM*
Cn1cc([N+](=O)[O-])c(C(=O)Nc2ccc(C(=O)N3CCCCC3)cc2)n1	0.4µM*	x	-12%	u	-1%	5%
CN(C)c1ccc(C(CNC(=O)c2ccc(C#N)cc2)c2c[nH]c3ccccc23)cc1 (centres undefined)	-15%	x	14µM*	34	-2%	6%
COc1ccccc1NC(=O)c1cc2ccccc2o/c1=N\O	22µM*	-4	u	3	-12%	-6%[38.3 µM]
CCN(N=Nc1cccc([N+](=O)[O-])c1)c1cccc([N+](=O)[O-])c1	-17%	-3	u	13	9%	16%[38.3 µM]
Cc1ccc(CC(=O)NCC(C)C)cc1	18µM*	-13	-5%	u	7%	-2%[38.3 µM]
O=C(NC(=S)NCC1COc2ccccc2O1)c1ccccc1 (centres undefined)	-20%	13	u	u	13µM*	17%
O=C(COc1ccccc1)NNC(=S)NC(=O)c1ccccc1	x	x	22µM*	x	x	-2%
COc1ccc(C(C)C(=O)c2ccc(O)cc2O)cc1 (centres undefined)	-9%	x	-1%	x	-7%	32%
Cc1cccc(N2C(=O)CC(N3CCN(c4ccccc4)CC3)C2=O)c1 (centres undefined)	-12%	-6	u	0	1%	11%[38.3 µM]
CCOc1ccc(NC(=O)CSc2nc3cccnc3n2CCOC)cc1	-16%	5	28µM*	-8	14%	4%
SMILES	HPGD inh	IMPase cell inh	ALDH1A1 block	PNC assembly inh	12-hLO inh	IMPase Li inh
NS(=O)(=O)c1ccc(S(=O)(=O)NCCc2ccccc2)cc1	-12%	4	-9%	60	2%	4%[38.3 µM]
CCN(CC)c1ccc(/C=N/n2c(C)cc(C)cc2=O)cc1	u	7	7.9µM*	-123*	-5%	-12%[38.3 µM]
CCN(CC)S(=O)(=O)c1ccc(N2CCOCC2)c(NC(=O)c2cc(C)cc(C)c2)c1	-5%	-2	u	30	-2%	-1%
CCCC(=O)c1ccc(N2CCN(C(=O)c3ccccc3)CC2)c(F)c1	-22%	16	u	15	-2%	32%[38.3 µM]
CCCCC1=CC2=C(OC(C)=O)C(=O)C(C)(OC(=O)c3ccc(Cl)nc3)C(=O)C2=CO1 (centres undefined)	-7%	x	13%	x	-3%	14%
COc1ccc2[nH]cc(CCNc3ncnc4ccc(-c5cccc(C#N)c5)cc34)c2c1	x	x	-7%	x	x	11%
CO[C@@H]1COC(=O)CCC[C@@H](C)[C@H](OC)COC(=O)CCC[C@H]1C	x	x	3%[13.5 µM]	x	x	x
O=C(O)CC/C=C\CC[C@H]1[C@@H](N2CCCCC2)[C@@H](O)C[C@@H]1OCc1ccc(-c2ccccc2)cc1	2%	6	4%	x	1%	15%
CC(=C/C=C/C(C)=C/C=C/C=C(C)/C=C/C=C(C)/C=C/C(=O)O)/C=C/C(=O)O	-4%	x	14%	x	0%	-4%
O=c1c(-c2cc(F)cc(F)c2)nc2cnc(N3CCNCC3)nc2n1-c1ccccc1	x	x	u	x	x	4%
CO[C@H]1[C@H](O[C@H]2O[C@@H](C)[C@@H](O[C@@H]3C[C@](C)(O)[C@H](O)[C@H](C)O3)[C@@H](N(C)C)[C@@H]2O)[C@@H](CC=O)C[C@@H](C)[C@@H](O[C@H]2CC[C@H](N(C)C)[C@H](C)O2)/C=C\C=C/C[C@@H](C)OC(=O)C[C@H]1O	-3%	-1[20.6 µM]	2%[20.9 µM]	x	0%[25.6 µM]	10%
CC1=NN(c2cccc([N+](=O)[O-])c2)C(=O)C1	x	x	u	x	x	2%
Cc1cc(C)c2c(=O)[nH]c(SCc3ccccc3C)nc2n1	x	x	-3%	x	x	13%
COc1ccc2c(c1)c(C(=O)N1CCN(C)CC1)c(C)n2-c1ccccc1	u	5	14µM*	0	0%	28%[38.3 µM]
CCOC(=O)N1CCN(C2CC(=O)N(c3ccccc3)C2=O)CC1 (centres undefined)	-8%	-1	-2%	-10	-6%	-20%[38.3 µM]
COc1ccc(CCN(Cc2nc3ccccc3c(=O)[nH]2)C(=O)c2ccco2)cc1	-9%	2	-3%	24	-2%	28%[38.3 µM]
CCOC(=O)c1c(C)[nH]c(=S)c(C#N)c1-c1ccc(Cl)cc1	-16%	x	u	-108*	-10%	-3%
O=C(NCc1ccccc1Cl)c1nnc(Cc2ccc(Cl)cc2)o1	x	8	x	x	x	x
CC(C)CC(=O)NC(=S)Nc1ccc(NC(=O)c2ccco2)cc1	14µM*	x	-7%	8	-2%	-5%
Cc1cc2oc(=O)cc(-c3ccccc3)c2c(C)c1-c1ccc(C#N)cc1	-21%	x	13µM*	x	0%[0.00818 µM]	19%
